{"source": "PubChem BioAssay (NCI)", "note": "Values joined by “and” are separate entries in the source; they are usually repeats but may differ in a detail not shown here. Equal entries are not always repeated. This is part of a sample that, as a whole, favours compounds with a hit. Of some 79,000 tested, about 15% had one in any assay. Active and inactive are the calls of the source. Cut-off read from the data, not from the text of the source: active = growth inhibition above about 70%; inactive = the rest.", "data": [{"assay": "NCI Yeast Anticancer Drug Screen. Data for the bub3 strain (AID 167)", "settings": "S. cerevisiae bub3 mutant strain, active compounds read high; at 50.0 µM unless noted", "outline": "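Yeast carrying a defined mutation is treated with each compound, and growth is compared with that of vehicle-exposed cells to give inhibition.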", "values": [{"smiles": "Nc1ccc(OCc2ccccc2)cc1[N+](=O)[O-]", "growth inhibition": "-4.45% (inactive)"}, {"smiles": "COC(=O)c1cc(C(=O)OC)c(CC(=O)C(=O)NC2C3CC4CC(C3)CC2C4)nc1CC(=O)C(=O)NC1C2CC3CC(C2)CC1C3", "note": "(stereo not given)", "growth inhibition": "13.7% (inactive)"}, {"smiles": "COc1ccc(-c2nnc(N)s2)cc1OC", "growth inhibition": "-7.05% (inactive)"}, {"smiles": "CC1(CO)C2CCC(CC2)C1CO", "note": "(stereo not given)", "growth inhibition": "-5.1% (inactive)"}, {"smiles": "CC(C)CCCC(C)C1CCC2C3CC4OC45CC(O)CCC5(C)C3CCC12C", "note": "(stereo not given)", "growth inhibition": "-1.1% (inactive)"}, {"smiles": "COC(=O)C(Cc1ccccc1)C(=O)C(CC(=O)OC(C)(C)C)NC(=O)OC(C)(C)C", "note": "(stereo not given)", "growth inhibition": "22.1% (inactive)"}, {"smiles": "O=C(O)c1cscc1Cc1cccs1", "growth inhibition": "-76% (inactive)"}, {"smiles": "CSc1ccc(NC(=O)c2ccc(Cl)cc2)cc1", "growth inhibition": "5.25% (inactive)"}, {"smiles": "COc1ccc2c(c1)-c1c(ccc(OC)c1O)CC(c1ccccc1)[N+](C)(C)CC2", "note": "(stereo not given)", "growth inhibition": "2.25% (inactive)"}, {"smiles": "CC1=Nc2ccccc2C12C(c1ccccc1)C(c1ccccc1)C(=O)N1c3ccccc3CC12", "note": "(stereo not given)", "growth inhibition": "-14.3% (inactive)"}, {"smiles": "O=CC(O)C(Cl)C(Cl)C(O)CCl", "note": "(stereo not given)", "growth inhibition": "-2.65% (inactive) and -11% (inactive)"}, {"smiles": "C=C1CC[C@@H](C)[C@](C)(CCc2ccoc2)C/C=C\\C=C/1C(=O)O", "growth inhibition": "25.6% (inactive)"}, {"smiles": "O=c1[nH]c(=O)c2[nH]c(Br)nc2[nH]1", "growth inhibition": "-8.45% (inactive)"}, {"smiles": "N#CC(C(=O)C(=O)Nc1nccs1)c1ccccc1", "note": "(stereo not given)", "growth inhibition": "17.2% (inactive)"}, {"smiles": "CCCCc1cc(C(=O)OC/C(C)=N/NC(N)=O)c2ccccc2n1", "growth inhibition": "35.8% (inactive)"}, {"smiles": "CC(=O)Nc1cccc(OC(=O)Nc2ccc(F)c(Cl)c2)c1", "growth inhibition": "56.8% (inactive)"}, {"smiles": "OC1COC(OCc2ccccc2)C(O)C1O", "note": "(stereo not given)", "growth inhibition": "2.25% (inactive) and 6% (inactive)"}, {"smiles": "COc1nc(NC2OC(CO)C(O)C(O)C2O)c(I)c(=O)[nH]1", "note": "(stereo not given)", "growth inhibition": "-4.75% (inactive)"}, {"smiles": "CC(=O)CC(C)(C)c1cc(-c2ccccc2)on1", "growth inhibition": "19.4% (inactive)"}, {"smiles": "COc1ccc(C(c2ccc(OC)cc2)N2C(=O)CCC2C(=O)O)cc1", "note": "(stereo not given)", "growth inhibition": "-1% (inactive)"}, {"smiles": "CCOC(=O)c1cccc(N)c1C(=O)OCCN(CC)CC", "growth inhibition": "19.4% (inactive)"}, {"smiles": "CCCCCCC1OC(C)C(C)O1", "note": "(stereo not given)", "growth inhibition": "-3.95% (inactive)"}, {"smiles": "O=C(O)C1(F)CC1(c1ccccc1)c1ccccc1", "note": "(stereo not given)", "growth inhibition": "5.6% (inactive)"}, {"smiles": "c1nc2nc(N3CCOCC3)nc(N3CCOCC3)c2[nH]1", "growth inhibition": "-17.9% (inactive)"}, {"smiles": "COc1ccccc1C(=O)N/N=C/c1cccc([N+](=O)[O-])c1", "growth inhibition": "29.1% (inactive)"}, {"smiles": "COC(=O)c1ccccc1NS(=O)(=O)c1ccc(Cl)cc1", "growth inhibition": "93% (active)"}, {"smiles": "CO/N=C1/OC(=O)OCC1(c1ccccc1)c1ccccc1", "growth inhibition": "6.3% (inactive)"}, {"smiles": "CCOC(=O)C(C)NC(=O)c1ccccc1", "note": "(stereo not given)", "growth inhibition": "5.5% (inactive)"}, {"smiles": "Cn1c([N+](=O)[O-])cnc1CSc1nc(-c2ccccc2)no1", "growth inhibition": "5.25% (inactive)"}, {"smiles": "COC1CCC(=O)N1CN(C(C)=O)c1ccc(C)cc1", "note": "(stereo not given)", "growth inhibition": "3.75% (inactive)"}, {"smiles": "COc1ccc(COC(=O)Nc2ccc(Br)cc2)c(OC)c1", "growth inhibition": "16.8% (inactive)"}, {"smiles": "O=C1OC(c2ccccc2)=N/C1=C\\c1ccccc1", "growth inhibition": "3.9% (inactive) and -15.2% (inactive)"}, {"smiles": "CCC1(C=O)C(=O)NC(=O)N1C", "note": "(stereo not given)", "growth inhibition": "1.7% (inactive)"}, {"smiles": "CCN(CCOC)C(C)=O", "growth inhibition": "-0.45% (inactive)"}, {"smiles": "O=C1CCCc2ccc3c(c21)CC1(Cc2cc4c(cc2C1)CCCC4)C3", "growth inhibition": "32.4% (inactive)"}, {"smiles": "CN(C)c1ccc(NC(=O)C(c2ccccc2)c2ccccc2)cc1", "growth inhibition": "4.35% (inactive)"}, {"smiles": "ClC(Cl)(Cl)c1ncnc2nc[nH]c12", "growth inhibition": "-16.9% (inactive)"}, {"smiles": "O=c1c(O)c(-c2cc(O)c(O)c(O)c2)oc2cc(O)cc(O)c12", "growth inhibition": "14.5% (inactive)"}, {"smiles": "CCOC(CC(=O)NCCNC(C)=O)OCC", "growth inhibition": "18.4% (inactive)"}, {"smiles": "O=C1c2ccccc2CC(c2ccccc2)N1c1ccccc1", "note": "(stereo not given)", "growth inhibition": "3.55% (inactive)"}]}, {"assay": "NCI Yeast Anticancer Drug Screen. Data for the mlh1 rad18 strain (AID 175)", "settings": "S. cerevisiae mlh1 rad18 strain growth inhibition, active compounds read high; at 50.0 µM unless noted", "outline": "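Test agents were incubated with a yeast strain of defined genotype (DNA damage repair defect). Inhibition of growth was derived by comparison with vehicle-exposed cultures.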", "values": [{"smiles": "Nc1ccc(OCc2ccccc2)cc1[N+](=O)[O-]", "growth inhibition": "21% (inactive)"}, {"smiles": "COC(=O)c1cc(C(=O)OC)c(CC(=O)C(=O)NC2C3CC4CC(C3)CC2C4)nc1CC(=O)C(=O)NC1C2CC3CC(C2)CC1C3", "note": "(stereo not given)", "growth inhibition": "10.9% (inactive)"}, {"smiles": "COc1ccc(-c2nnc(N)s2)cc1OC", "growth inhibition": "6.35% (inactive)"}, {"smiles": "CC1(CO)C2CCC(CC2)C1CO", "note": "(stereo not given)", "growth inhibition": "2.5% (inactive)"}, {"smiles": "CC(C)CCCC(C)C1CCC2C3CC4OC45CC(O)CCC5(C)C3CCC12C", "note": "(stereo not given)", "growth inhibition": "29.4% (inactive)"}, {"smiles": "COC(=O)C(Cc1ccccc1)C(=O)C(CC(=O)OC(C)(C)C)NC(=O)OC(C)(C)C", "note": "(stereo not given)", "growth inhibition": "-27.5% (inactive)"}, {"smiles": "O=C(O)c1cscc1Cc1cccs1", "growth inhibition": "13.7% (inactive)"}, {"smiles": "CSc1ccc(NC(=O)c2ccc(Cl)cc2)cc1", "growth inhibition": "-3.35% (inactive)"}, {"smiles": "COc1ccc2c(c1)-c1c(ccc(OC)c1O)CC(c1ccccc1)[N+](C)(C)CC2", "note": "(stereo not given)", "growth inhibition": "-2.5% (inactive)"}, {"smiles": "CC1=Nc2ccccc2C12C(c1ccccc1)C(c1ccccc1)C(=O)N1c3ccccc3CC12", "note": "(stereo not given)", "growth inhibition": "-1.65% (inactive)"}, {"smiles": "O=CC(O)C(Cl)C(Cl)C(O)CCl", "note": "(stereo not given)", "growth inhibition": "40.7% (inactive) and -14.5% (inactive)"}, {"smiles": "C=C1CC[C@@H](C)[C@](C)(CCc2ccoc2)C/C=C\\C=C/1C(=O)O", "growth inhibition": "61.6% (inactive)"}, {"smiles": "O=c1[nH]c(=O)c2[nH]c(Br)nc2[nH]1", "growth inhibition": "3.85% (inactive)"}, {"smiles": "N#CC(C(=O)C(=O)Nc1nccs1)c1ccccc1", "note": "(stereo not given)", "growth inhibition": "16% (inactive)"}, {"smiles": "CCCCc1cc(C(=O)OC/C(C)=N/NC(N)=O)c2ccccc2n1", "growth inhibition": "9.45% (inactive)"}, {"smiles": "CC(=O)Nc1cccc(OC(=O)Nc2ccc(F)c(Cl)c2)c1", "growth inhibition": "82% (active)"}, {"smiles": "OC1COC(OCc2ccccc2)C(O)C1O", "note": "(stereo not given)", "growth inhibition": "-3.4% (inactive) and -12.2% (inactive)"}, {"smiles": "COc1nc(NC2OC(CO)C(O)C(O)C2O)c(I)c(=O)[nH]1", "note": "(stereo not given)", "growth inhibition": "21.8% (inactive)"}, {"smiles": "CC(=O)CC(C)(C)c1cc(-c2ccccc2)on1", "growth inhibition": "12.8% (inactive)"}, {"smiles": "COc1ccc(C(c2ccc(OC)cc2)N2C(=O)CCC2C(=O)O)cc1", "note": "(stereo not given)", "growth inhibition": "-12.6% (inactive)"}, {"smiles": "CCOC(=O)c1cccc(N)c1C(=O)OCCN(CC)CC", "growth inhibition": "3.55% (inactive)"}, {"smiles": "CCCCCCC1OC(C)C(C)O1", "note": "(stereo not given)", "growth inhibition": "15.4% (inactive)"}, {"smiles": "O=C(O)C1(F)CC1(c1ccccc1)c1ccccc1", "note": "(stereo not given)", "growth inhibition": "-7.8% (inactive)"}, {"smiles": "c1nc2nc(N3CCOCC3)nc(N3CCOCC3)c2[nH]1", "growth inhibition": "8.7% (inactive)"}, {"smiles": "COc1ccccc1C(=O)N/N=C/c1cccc([N+](=O)[O-])c1", "growth inhibition": "4.75% (inactive)"}, {"smiles": "COC(=O)c1ccccc1NS(=O)(=O)c1ccc(Cl)cc1", "growth inhibition": "82.2% (active)"}, {"smiles": "CO/N=C1/OC(=O)OCC1(c1ccccc1)c1ccccc1", "growth inhibition": "-3.3% (inactive)"}, {"smiles": "CCOC(=O)C(C)NC(=O)c1ccccc1", "note": "(stereo not given)", "growth inhibition": "0.75% (inactive)"}, {"smiles": "Cn1c([N+](=O)[O-])cnc1CSc1nc(-c2ccccc2)no1", "growth inhibition": "33.1% (inactive)"}, {"smiles": "COC1CCC(=O)N1CN(C(C)=O)c1ccc(C)cc1", "note": "(stereo not given)", "growth inhibition": "-28.1% (inactive)"}, {"smiles": "COc1ccc(COC(=O)Nc2ccc(Br)cc2)c(OC)c1", "growth inhibition": "9.55% (inactive)"}, {"smiles": "O=C1OC(c2ccccc2)=N/C1=C\\c1ccccc1", "growth inhibition": "-8.7% (inactive) and 26.8% (inactive)"}, {"smiles": "CCC1(C=O)C(=O)NC(=O)N1C", "note": "(stereo not given)", "growth inhibition": "6.45% (inactive)"}, {"smiles": "CCN(CCOC)C(C)=O", "growth inhibition": "-3.05% (inactive)"}, {"smiles": "O=C1CCCc2ccc3c(c21)CC1(Cc2cc4c(cc2C1)CCCC4)C3", "growth inhibition": "-2.7% (inactive)"}, {"smiles": "CN(C)c1ccc(NC(=O)C(c2ccccc2)c2ccccc2)cc1", "growth inhibition": "-12.9% (inactive)"}, {"smiles": "ClC(Cl)(Cl)c1ncnc2nc[nH]c12", "growth inhibition": "13.3% (inactive)"}, {"smiles": "O=c1c(O)c(-c2cc(O)c(O)c(O)c2)oc2cc(O)cc(O)c12", "growth inhibition": "-8.55% (inactive)"}, {"smiles": "CCOC(CC(=O)NCCNC(C)=O)OCC", "growth inhibition": "43.1% (inactive)"}, {"smiles": "O=C1c2ccccc2CC(c2ccccc2)N1c1ccccc1", "note": "(stereo not given)", "growth inhibition": "32.1% (inactive)"}]}]}
